Test results: PubChem BioAssay AID485358 (National Center for Advancing Translational Sciences (NCATS), 2010)
About 1,800 (0.53%) of roughly 340,000 compounds were called active.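 Rule for the calls: active = activation over 3 SD above normal in the single-dose calcium agonist read (cut at about 30% in these data); inactive = the rest.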 For the sample, actives were picked, then their nearest neighbours and some compounds at random.

target: D(2) dopamine receptor (Homo sapiens) (UniProt P14416); assay: HTS Assay for Allosteric Agonists of the Human D2 Dopamine Receptor: Primary Screen for Agonists; details: HEK293 T-REx D2 cells, calcium flux agonist mode; at 2 µM; hits give high values; note: 0% is about no effect
Sequence (P14416 whole entry, looked up): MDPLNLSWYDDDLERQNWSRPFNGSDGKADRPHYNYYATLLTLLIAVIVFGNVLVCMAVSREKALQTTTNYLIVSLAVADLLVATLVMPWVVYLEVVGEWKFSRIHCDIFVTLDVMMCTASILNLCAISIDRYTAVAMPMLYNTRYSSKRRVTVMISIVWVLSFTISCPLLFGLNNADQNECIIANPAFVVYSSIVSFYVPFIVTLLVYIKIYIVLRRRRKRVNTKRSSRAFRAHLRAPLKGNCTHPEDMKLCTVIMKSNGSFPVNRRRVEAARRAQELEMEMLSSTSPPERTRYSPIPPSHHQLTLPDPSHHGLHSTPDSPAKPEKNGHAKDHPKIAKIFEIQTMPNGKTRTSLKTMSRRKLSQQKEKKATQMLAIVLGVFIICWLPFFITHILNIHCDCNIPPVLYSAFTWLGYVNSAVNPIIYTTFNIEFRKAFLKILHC
In short: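 Agonism is scored from calcium flux in a force-coupled, inducible HEK293 cell line expressing D2, read kinetically for 180 s after compound addition against dopamine controls.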

| Structure (SMILES) | activation |
| --- | --- |
| O=c1cc(CCl)nc2scc(-c3ccccc3)n12 | 39.4% (active) |
| Cn1c(=O)c(=O)n(C)c2cc(S(=O)(=O)NCCN3CCN(c4ccccc4F)CC3)ccc21 | 67.4% (active) |
| COc1ccc(S(=O)(=O)NCC(c2ccc(N(C)C)cc2)N2CCCC2)cc1 (centres undefined) | -2.12% (inactive) |
| COc1cc(NC(=O)c2noc3c2CSc2ccccc2-3)cc(OC)c1OC | -0.598% (inactive) |
| Cc1cc(NC(=O)CSc2ncc(C(=O)Nc3ccc(Cl)cc3)c(=O)n2C)no1 | 0.675% (inactive) |
| CCn1c(=O)cc(OCC(=O)Nc2cc(Cl)c(OC)cc2OC)c2ccccc21 | -0.253% (inactive) |
| COc1ccc(-c2nc3nc(C)cc(C)n3c2Nc2c(C)cccc2C)cc1 | 2.98% (inactive) |
| COCCNC(=O)c1ccc2c(c1)N=C(C)c1cc(C)ccc1S2 | 0.312% (inactive) |
| CN(C)c1ccc(C=C2C(=O)OC3(CCCC3)OC2=O)cc1 | -0.32% (inactive) |
| COc1cccc(NC(=O)c2ccc3nc(CCc4ccccc4)oc3c2)c1 | 0.0569% (inactive) |
| O=C(CN1CCN(c2ccccc2)CC1)Nc1ccc(F)cc1 | 19.7% (inactive) |
| CCc1ccccc1NC(=O)c1ccc(F)c(S(=O)(=O)NC2CCCCCC2)c1 | 0.52% (inactive) |
| CCn1cc(C(=O)N2CCN(Cc3ccc4c(c3)OCO4)CC2)c2cc(OC)c(OC)cc2c1=O | 51.1% (active) |
| COc1ccc(N2CCN(S(=O)(=O)c3ccc(-c4coc(C)n4)cc3)CC2)cc1 | -0.462% (inactive) |
| CCOC(=O)CC1C(=O)NCCN1c1nc2c(C)cccn2c(=O)c1/C=C1\SC(=S)N(C(C)CC)C1=O (centres undefined) | 61.9% (active) |
| C=CCc1ccccc1OCC(O)CN1CCN(CCO)CC1 (centres undefined) | -1.83% (inactive) |
| O=C(CN1CCN(c2cccc(Cl)c2)CC1)Nc1ccc(S(=O)(=O)N2CCOCC2)cc1 | 56.5% (active) |
| O=C(C(Cl)Cl)N1CCN(c2ccccn2)CC1 | 4.39% (inactive) |
| COc1ccc(CCNC(=O)c2cc(=O)c3c(C)cc(C)cc3o2)cc1OC | -0.676% (inactive) |
| O=C(Cc1ccc(Br)cc1)N1CCN(c2ccccn2)CC1 | 0.551% (inactive) |
| CCc1ccccc1NC(=O)Cc1ccc(NC(=O)N2CCCCc3ccccc32)cc1 | 0.173% (inactive) |
| O=C(CC(c1ccccc1)c1ccccc1)NCC(O)c1ccc([N+](=O)[O-])cc1 (centres undefined) | -0.594% (inactive) |
| Cc1ccccc1NC(=O)Cn1c(=O)n(Cc2ccco2)c(=O)c2ccc(C(=O)NC3CCCC3)cc21 | 0.581% (inactive) |
| N#C/C(=C/c1ccc(N2CCOCC2)o1)C(=O)N1CCOCC1 | 7.75% (inactive) |
| CCCCc1nn2c(=O)cc(COC(=O)c3ccc(NC(=O)c4ccccc4C)cc3)nc2s1 | 8.52% (inactive) |

| Structure (SMILES) | activation |
| --- | --- |
| O=C(c1ccco1)N1CCN(C(=S)Nc2cc(F)cc(F)c2)CC1 | 0.216% (inactive) |
| O=C(/C=C/c1cn(CC(O)CN2CCc3ccccc32)c2ccccc12)c1ccc(Br)cc1 (centres undefined) | 2.61% (inactive) |
| O=C(NCCc1c[nH]c2ccccc12)C1CCN(Cc2ccc(Br)cc2)CC1 | -0.253% (inactive) |
| COc1ccc(CNC(=O)CCc2c(C)nn(-c3ccc(N4CCCC4)nn3)c2C)cc1 | -0.779% (inactive) |
| CCCC(=O)N1c2ccc(-c3csc(N)n3)cc2CC1C (centres undefined) | 0.868% (inactive) |
| O=C1Nc2ccccc2/C1=C/c1ccnc2ccccc12 | 1.57% (inactive) |
| CCc1ccccc1NC(=O)Cn1c(=O)n(-c2cccc(C)c2)c(=O)c2c1c1cc(OC)ccc1n2C | 0.643% (inactive) |
| O=C(COc1coc(CN2CCN(c3ccccc3)CC2)cc1=O)Nc1ccccc1F | 45.8% (active) |
| COc1ccccc1CNC(=O)CCn1c(=O)c2ccccc2n(CC(=O)Nc2ccc(Br)cc2F)c1=O | -0.617% (inactive) |
| Cc1n[nH]c(C)c1S(=O)(=O)N1CCCC(C(=O)NCC2COc3ccccc3O2)C1 (centres undefined) | 57.1% (active) |
| CCN(C(=O)Cn1c(=O)nc(-c2ccccc2)c2cc(Cl)ccc21)c1cccc(C)c1 | 6.7% (inactive) |
| O=C(CCCNS(=O)(=O)c1cccc2nsnc12)NCCN1CCN(c2ccccc2F)CC1 | 24.7% (inactive) |
| Cc1c(Cl)cccc1-c1ccc(CNCCCSc2nnnn2C)o1 | 0.946% (inactive) |
| COc1cc(OC)c(NC(=O)Cc2ccc(-n3c(C)nc4cccnc43)cc2)cc1Cl | -0.621% (inactive) |
| COc1ccc(OC)c2sc(N3CCN(C(=O)C4COc5ccccc5O4)CC3)nc12 (centres undefined) | -0.0345% (inactive) |
| Cc1cc(=O)oc2cc(OCCC[n+]3ccccc3)ccc12 | 0.774% (inactive) |
| O=C(CCN1CCN(c2ccccc2)CC1)NNC(=S)Nc1ccccc1 | 56.1% (active) |
| O=C(NCc1ccc(F)cc1)c1ccc(Cn2c(SCc3ccc(F)cc3)nc3cccnc32)cc1 | 1.06% (inactive) |
| COc1ccc(-c2nc(S(=O)(=O)c3ccccc3)c(N3CCCCC3)o2)cc1 | -0.427% (inactive) |
| CCOc1ccc(NC(=O)Cn2cc(C(=O)c3ccc(C)cc3)c(=O)c3cc4c(cc32)OCCO4)cc1 | -0.524% (inactive) |
| Cc1ccccc1-n1c(C)cc(/C=C2\NC(=O)NC2=O)c1C | -0.336% (inactive) |
| Fc1ccc2[nH]c3c(N4CCN(Cc5ccc6c(c5)OCO6)CC4)ncnc3c2c1 | 35.9% (active) |
| O=C(/C=C/c1ccccc1)N1CCN(Cc2cc(=O)n3nc(-c4ccccc4F)sc3n2)CC1 | 0.305% (inactive) |
| Cc1ccc(N2CCN(C(=O)CCc3c(C)nc4c(c3C)c(=O)n(C)c(=O)n4C)CC2)c(C)c1 | -0.245% (inactive) |
| CNCC(O)c1ccc(O)c(O)c1 (centres undefined) | 64.9% (active) |

| Structure (SMILES) | activation |
| --- | --- |
| COc1ccccc1-c1cc2nc(C)c(CCC(=O)O)c(C)n2n1 | 0.732% (inactive) |
| Cc1ccc(-c2cn3c(n2)sc2cc(C(=O)NCCCc4ccccc4)ccc23)cc1 | 1.23% (inactive) |
| CCCN(CCC)C(=O)C1CCCN(c2ncnc3c2nc2n3CCCCC2)C1 (centres undefined) | 0.0903% (inactive) |
| O=C(Nc1cccc2ccccc12)N1CCN(Cc2ccc3c(c2)OCO3)CC1 | 5.88% (inactive) |
| COc1cccc(C(=O)NCc2ccc3c(c2)CCN3C(=O)c2ccncc2)c1 | -0.0874% (inactive) |
| O=C(COc1coc(CN2CCN(c3ccccc3)CC2)cc1=O)N1CCc2ccccc21 | -0.514% (inactive) |
| CC1CCN(CC(O)COc2ccc(C(=O)c3ccccc3)cc2)CC1 (centres undefined) | -0.0837% (inactive) |
| COc1ccccc1Cc1nc2ccccc2nc1SCC(=O)N1CCCc2ccccc21 | 1.06% (inactive) |
| CCN1CCN(CCCNC(=O)c2ccc3c(c2)sc2nc(-c4ccc(OC)cc4)cn23)CC1 | 1.86% (inactive) |
| CC(C)c1ccc(OCC(O)CN2CCN(c3ccccn3)CC2)cc1 (centres undefined) | 66.2% (active) |
| CC1CCN(S(=O)(=O)c2ccc3c(c2)N(CC(=O)NCc2ccccc2Cl)C(=O)CO3)CC1 | -0.934% (inactive) |
| COc1cc(OC)cc(C(=O)N[C@H](C(=O)Nc2nc3ccccc3[nH]2)C(C)C)c1 | 0.237% (inactive) |
| CCc1ccc(CN(Cc2ccco2)C(=O)c2ccccc2Cl)cc1 | 0.564% (inactive) |
| COC(=O)CN1C(=S)N(c2ccccc2)C(=O)C1CC(=O)Nc1ccc(Cl)cc1 (centres undefined) | -0.464% (inactive) |
| CCOC(=O)N1CCN(CCC(=O)Nc2ccccc2)CC1 | 0.607% (inactive) |
| CN1C(=O)c2cccc3c(N)ccc(c23)C1=O | 109% (active) |
| OC(COCc1ccco1)CN1CCN(c2ccccc2)CC1 (centres undefined) | 85.6% (active) |
| CCc1cccc(CC)c1NC(=O)Cn1c(=O)c(-c2cc(C)ccc2NC(C)=O)nc2ccccc21 | 0.924% (inactive) |
| Cc1ccccc1Nc1nc(N)nc(CSc2ccccc2)n1 | 0.151% (inactive) |
| CC1CCCCN1S(=O)(=O)c1ccc(F)c(C(=O)Nc2ccccc2C(F)(F)F)c1 (centres undefined) | 0.192% (inactive) |
| CCCCCCc1cc2cc(-c3nnc(-c4ccccc4)o3)c(=O)oc2cc1O | 32.4% (active) |
| CCCN(CCC)c1nc2c(C)cccn2c(=O)c1/C=C1/SC(=S)N(Cc2ccco2)C1=O | 9.37% (inactive) |
| Oc1ccc(CN2CCN(c3ncccn3)CC2)cc1 | 84.4% (active) |
| COc1cccc(CNC(=O)C(=O)NCC(c2cccs2)S(=O)(=O)c2ccccc2)c1 (centres undefined) | 17.6% (inactive) |
